# Results reported in PubChem BioAssay (NCATS).
# Inconclusive results are not listed. Entries that show only a call come without a potency. Calls of active or inactive are those of the source. Calls come from the whole dose curve.
# Assay: qHTS assay for small molecule disruptors of the mitochondrial membrane potential - 1 hr assay (AID 651754); note: nearly all actives have a fitted effect of over 35% in size
# Conditions: series mostly up to 92.2 µM
# Procedure, shortened: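 Mitochondrial potential in living HepG2 cells after 1 hr compound treatment at 37C was read with Mito-MPS dye added for a further 30 min. Red aggregate and green monomer fluorescence were measured; loss of potential leaves dye as cytoplasmic monomers.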
# Potency is the fitted concentration of half-maximal effect.
row,Structure (SMILES),Potency
1,Cc1c(O)cccc1C(=O)N[C@@H](CSc1ccccc1)[C@H](O)CN1C[C@H]2CCCC[C@H]2C[C@H]1C(=O)NC(C)(C)C,42.2 µM (active)
2,Cc1cc2nc3c(=O)[nH]c(=O)nc-3n(C[C@H](O)[C@H](O)[C@H](O)CO)c2cc1C,5.96 µM (active)
3,COC(=O)C1=C(C)NC(C)=C(C(=O)OC)C1c1ccccc1[N+](=O)[O-],inactive
4,[Cl][In]([Cl])[Cl],inactive
5,Oc1cccc(O)c1,inactive
6,CCCCCCCCCCCCOS(=O)(=O)O,inactive

# Assay: qHTS assay for small molecule disruptors of the mitochondrial membrane potential - 5 hr assay (AID 651755); note: nearly all actives have a fitted effect of over 40% in size
# Conditions: JC-1-type ratio dye; series mostly up to 92.2 µM
# Procedure, shortened: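 Membrane-potential dye readout: red aggregate (540 ex/590 em) versus green monomer (490 ex/535 em) fluorescence after 30 min dye loading, following 5 hr compound exposure at 37C of overnight-plated HepG2 cells.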
row,Structure (SMILES),Potency
1,NC(=O)N/N=C/c1ccc([N+](=O)[O-])o1,inactive
2,Cc1c(O)cccc1C(=O)N[C@@H](CSc1ccccc1)[C@H](O)CN1C[C@H]2CCCC[C@H]2C[C@H]1C(=O)NC(C)(C)C,66.8 µM (active)
3,Cc1cc2nc3c(=O)[nH]c(=O)nc-3n(C[C@H](O)[C@H](O)[C@H](O)CO)c2cc1C,7.5 µM (active)
4,COC(=O)C1=C(C)NC(C)=C(C(=O)OC)C1c1ccccc1[N+](=O)[O-],inactive
5,[Cl][In]([Cl])[Cl],inactive
6,Oc1cccc(O)c1,inactive
7,CCCCOC(=O)c1ccc(O)cc1,37.6 µM (active)
8,CCCCCCCCCCCCOS(=O)(=O)O,inactive
